Assay outcomes (PubChem)
Most compounds without a hit are left out; they make up all but 1.2% or so of the library.
RGS8-Gao reg: human RGS8-Galphao interaction regulation | response (percent of control binding), % at 10 µM | 220,000 compounds, 0.34% hits | AID 1423 | P09471 | multiplexed bead flow cytometry, RGS8-Galphao binding; actives lie on both sides; in the data active means response below about 60% or above about 140%; inactive means in between;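 further: Galphao activated as the GDP aluminium fluoride complex binding bead-coupled RGS8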
Target sequence (P09471 whole entry, looked up): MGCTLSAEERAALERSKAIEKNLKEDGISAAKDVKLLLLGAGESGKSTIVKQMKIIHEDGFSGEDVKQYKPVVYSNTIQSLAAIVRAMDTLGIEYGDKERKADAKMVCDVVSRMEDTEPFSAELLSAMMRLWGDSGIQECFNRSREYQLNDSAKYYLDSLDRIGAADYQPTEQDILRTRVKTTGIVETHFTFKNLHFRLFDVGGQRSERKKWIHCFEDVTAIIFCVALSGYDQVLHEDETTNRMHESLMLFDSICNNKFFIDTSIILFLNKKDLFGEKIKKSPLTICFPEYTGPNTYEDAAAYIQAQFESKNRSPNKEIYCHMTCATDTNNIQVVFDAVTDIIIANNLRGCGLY
RGS4-Gao reg: human RGS4-Galphao interaction regulation. P09471. Multiplexed bead flow cytometry, RGS4-Galphao binding; actives lie on both sides. binding response (% of control), % at 10 µM. 220,000 compounds, 0.33% hits; in the data active means binding response below about 49% or above about 150%; inactive means in between;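 further: fluorescent Galphao activated with aluminum fluoride binding bead-coupled RGS4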
GSH fluor: compound fluoresces at 488/530 nm on GSH beads; GSH beads flow cytometry, compound fluorescence 488/530 nm; stronger effect = higher value; fluorescence (KMESF) at 10 µM; 190,000 compounds, 0.25% hits; AID 1776; in the data active means fluorescence above about 89;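 further: glutathione beads carrying GST-tagged Bcl family fusion proteins plus one bare bead set; values are compound well signal with DMSO vehicle wells as background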
Avidin fluor: avidin bead compound fluorescence profile. Avidin beads, compound fluorescence 488/530 nm, flow cytometry; stronger effect = higher value. 220,000 compounds, 0.38% hits. fluorescence (KMESF) at 10 µM; in the data active means fluorescence above about 47
RGS16-Gao HTS: modulates binding between human RGS16 and Galphao | O15492+P09471 | bead-based flow cytometry RGS16-Galphao binding, fluorescence; actives lie on both sides | binding response (% of control), % at 10 µM | 220,000 compounds, 0.38% hits | AID 1441;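 further: Galphao activated by GDP with aluminum fluoride before binding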
Target sequence (O15492 whole entry, looked up): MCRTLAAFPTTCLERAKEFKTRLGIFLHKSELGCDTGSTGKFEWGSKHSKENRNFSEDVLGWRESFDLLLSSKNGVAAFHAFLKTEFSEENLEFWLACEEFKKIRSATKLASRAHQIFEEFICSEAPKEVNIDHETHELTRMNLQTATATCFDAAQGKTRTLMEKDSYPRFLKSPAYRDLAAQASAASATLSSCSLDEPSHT
Target sequence (P09471 whole entry, looked up): as the sequence (P09471 whole entry, looked up) above
RGS7-Gao: regulators of human RGS7-Galphao interaction | Multiplexed bead flow cytometry, RGS7-Galphao binding; actives lie on both sides | binding response (% of control), % at 10 µM | P09471 | 220,000 compounds, 0.35% hits | AID 1439; in the data active means binding response below about 49% or above about 150%; inconclusive means no clear call, values can overlap the other calls; inactive means in between;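 further: fluorescent Galphao held in activated GDP-AlF4 state binding bead-coupled RGS7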
RGS4-Gao HTS: RGS4-Galphao interaction regulator (human); multiplexed bead flow cytometry, RGS–Galpha-o binding; AID 1504; 1,600 compounds, 99% hits; shares compounds with RGS16-Gao HTS; RGS4–Galpha-o binding response, % at 10 µM;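 further: fluorescently labeled Galpha-o bound to GDP with aluminium fluoride binding biotinylated RGS beads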
Biotin-avidin: biotin-avidin bead binding disruption counter-screen | inhibition, % at 10 µM | AID 1783 | 1,700 tested, under 10 active | streptavidin beads, fluorescein-biotin binding, flow cytometry | shares compounds with RGS16-Gao HTS;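 active means inhibition above 50%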;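 further: median green fluorescence of gated singlet beads compared with DMSO control wells; 0% = DMSO wells and 100% = complete loss of bead fluorescence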
RGS8-Gao confirm: confirmation of regulators of human RGS8-Galphao interaction; shares compounds with RGS16-Gao HTS; bead-based flow cytometry RGS8-Galphao binding, fluorescence; actives lie on both sides; binding response (% of control), % at 10 µM; 1,700 compounds, 3% hits; AID 1836; in the data active means binding response below about 72% or above about 130%; inactive means in between;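 further: Galphao activated as GDP AlF4 complex before binding bead RGS8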
RGS7-Gao confirm: RGS7-Galphao interaction regulation, single point confirmation. shares compounds with RGS16-Gao HTS. bead-based flow cytometry RGS7-Galphao binding; actives lie on both sides. response (percent of control binding), % at 10 µM. 1,700 compounds, 7.8% hits; in the data active means response below about 75% or above about 130%; inactive means in between;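 further: fluorescent Galphao activated with GDP and aluminum fluoride binding bead-coupled RGS7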
RGS16-Gao conf: RGS16-Galphao interaction regulation, single point confirmation; shares compounds with RGS16-Gao HTS; response (% of control binding), % at 10 µM; 1,700 compounds, 4% hits; AID 1838; bead-based flow cytometry, RGS16-Galphao binding; actives lie on both sides; in the data active means response below about 74% or above about 130%; inactive means in between;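 further: Galphao activated as the GDP aluminium fluoride complex binding bead-coupled RGS16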
RGS4-Gao single: RGS4-Galphao interaction regulation, single point confirmation | shares compounds with RGS16-Gao HTS | RGS4-Galphao binding, multiplexed bead flow cytometry; actives lie on both sides | binding response (% of control), % at 10 µM | 1,700 compounds, 4% hits; in the data active means binding response below about 74% or above about 130%; inactive means in between
RGS19-Gao single: RGS19-Galphao interaction regulation, single point confirmation; shares compounds with RGS16-Gao HTS; bead-based flow cytometry RGS19-Galphao binding; actives lie on both sides; response (percent of control binding), % at 10 µM; 1,700 compounds, 5% hits; AID 1841; in the data active means response below about 50% or above about 160%; inactive means in between;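 further: 100% = no compound control and 0% = blank background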
* marks the source's active call; other numbers are inactive results; i = inactive; ? = inconclusive; nt = no result shown; [ ] = remark or other dose. Unless noted, how the calls were made is not given here.

SMILES	RGS8-Gao reg	RGS4-Gao reg	GSH fluor	Avidin fluor	RGS16-Gao HTS	RGS7-Gao	RGS4-Gao HTS	Biotin-avidin	RGS8-Gao confirm	RGS7-Gao confirm	RGS16-Gao conf	RGS4-Gao single	RGS19-Gao single
O=C(c1cnccn1)N(Cc1ccco1)C1(C(=O)NC2CCCCC2)CCCCC1	80.2	79.5	8	8	-53.5*	88.9	79.5*	2.2	102.0	106.2	101.8	105.0	105.7
CN1CCN(CCP(=O)(c2ccccc2)c2ccccc2)CC1	nt	nt	16	nt	nt	nt	nt	0.2	98.7	96.9	97.8	98.6	96.9
O=C(C(=O)N1CCCc2ccccc21)N1CCCc2ccccc21	124.2	104.8	7	4	182.2*[activator]	102.8	104.8*	-1.6	99.9	101.1	101.4	99.3	97.8
CN(CCO)C(=O)C(c1ccccc1)c1ccccc1	101.5	103.6	nt	6	104.4	?	nt	nt	nt	nt	nt	nt	nt
O=C(COc1ccc(/C=N/NC(=O)c2cc3ccccc3o2)cc1Cl)Nc1ccccc1	225.1*[activator]	373.0*[activator]	116*	49*	i	218.2*[activator]	nt	0.3	100.5	95.9	99.6	90.7	165.5*[activator]
COc1ccc(C(=O)Nc2ccc(-c3ccc(NC(=O)c4ccc(OC)cc4)c(OC)c3)cc2OC)cc1	102.5	97.6	9	15	100.4	102.0	nt	nt	nt	nt	nt	nt	nt
CC(C)(C)C(=O)Nc1ccccc1C(=O)OCC(=O)c1ccc2c(c1)OCCO2	99.1	99.3	10	3	94.3	98.7	nt	nt	nt	nt	nt	nt	nt
Cc1ccc(C)n1Cc1ccc(C(=O)O)cc1	68.3	89.0	12	21	76.1	48.8*	89.0*	nt	nt	nt	nt	nt	nt
Nn1c(SCC(=O)NC2CCCCC2)nnc1C1CC1	102.3	102.5	36	11	103.2	102.4	nt	nt	nt	nt	nt	nt	nt
O=C(CSc1nnc(CCCO)n1-c1ccccc1)NCCc1ccccc1	8.7*	22.3*	28	-1	0.4*	15.6*	nt	-1.4	108.5	107.2	108.8	102.8	118.3
C=CCn1c(Cc2cccs2)nnc1SCC(=O)Nc1cccc(OC)c1	104.6	104.8	16	28	105.2	103.4	nt	nt	nt	nt	nt	nt	nt
N#CC1=C2SCCN2C(=O)C(C#N)C12CCCCC2 (stereo not given)	12.7*	-14.9*	10	nt	-10.3*	-0.9*	nt	1.4	101.4	102.2	104.3	101.0	103.4
CCCOc1ccc(C(CC(=O)O)NC(=O)c2cccs2)cc1 (stereo not given)	100.6	99.9	27	33	98.8	102.8	nt	nt	nt	nt	nt	nt	nt
O=C(CSC1=NCCS1)N1CCN(c2ccccc2)CC1	89.9	90.0	25	4	78.3	94.2	nt	nt	nt	nt	nt	nt	nt
CCN(CC)CCCNC(=O)C1c2ccccc2C(=O)N(CCOC)C1c1ccc(F)cc1 (stereo not given)	100.5	102.2	15	9	101.1	?	nt	nt	nt	nt	nt	nt	nt
COc1cccc(C(=O)Nc2cccc(C(=O)NC3=NN(c4c(Cl)cc(Cl)cc4Cl)C(=O)C3)c2)c1	101.1	98.7	12	20	104.5	97.8	nt	nt	nt	nt	nt	nt	nt
CCOC(=O)c1sc(-c2ccc(C(F)(F)F)cc2)nc1O	99.8	95.5	nt	6	95.4	?	nt	nt	nt	nt	nt	nt	nt
COc1ccc(OC)c(CCNC(=O)Cn2sc3nc(C)cc(C)c3c2=O)c1	74.2	91.7	15	3	17.1*	92.2	91.7*	3.3	51.8*	70.9*	6.5*	69.3*	8.8*
COC(=O)c1c(-c2ccc(C(C)(C)C)cc2)csc1NC(=O)C1C2CCC(O2)C1C(=O)O (stereo not given)	75.3	93.6	10	3	5.6*	125.2	93.6*	2.8	83.7	135.2*[activator]	73.3*	96.4	75.7
CC(C)(C)NC(=O)COC(=O)CCC(=O)c1ccc(Cl)cc1	20.6*	25.1*	23	5	15.0*	22.1*	nt	-0.2	100.3	106.0	101.5	104.5	99.9
Cc1ccc(-n2c3c(cc(C(=O)NC4CCSC4=O)c2=O)C(=O)CCC3)cc1 (stereo not given)	100.1	98.8	14	35	101.5	95.8	nt	nt	nt	nt	nt	nt	nt
Cc1ccc(S(=O)(=O)Nc2ccccc2C=Nc2cccc(C)c2C)cc1	100.1	93.2	11	6	105.6	93.2	nt	nt	nt	nt	nt	nt	nt
Cc1c(/C=N/NC(=O)c2cccnc2)c2ccccc2n1Cc1ccccc1	105.6	120.2	22	8	115.5	154.2*[activator]	120.2*	3.2	103.1	124.4	106.3	114.2	110.7
CC#CC[N+](C)(C)CCCCCCCCCC	115.2	170.3*[activator]	nt	47*	156.2	?	nt	0.5	104.8	106.9	103.9	105.6	106.8
c1ccc2c(c1)OCCOCCOc1ccccc1OCCOCCO2	145.4*[activator]	187.0*[activator]	10	2	74.5	190.7*[activator]	nt	1.3	108.9	116.2	113.8	104.5	143.0
Cc1nc2c(cnn2-c2ccc(Cl)cc2)c(=O)n1-c1ccc(N2CCC(C)CC2)cc1	108.7	150.3*[activator]	21	18	178.2	171.0*[activator]	nt	-0.6	105.0	107.7	109.6	103.6	122.2
CCOC(=O)C(C(=O)OCC)C1OC(=O)c2cc3c(cc21)C(=O)OC3C(C(=O)OCC)C(=O)OCC (stereo not given)	87.1	141.0	14	200*	124.3	358.7*[activator]	141.0*	1.6	89.5	86.5	88.6	91.2	82.5
Cc1ccc2cc(CCNS(=O)(=O)c3ccc(F)cc3)c(=O)[nH]c2c1C	59.7*	54.9	19	4	50.5	45.8*	54.9*	0.4	99.0	93.2	97.0	97.3	102.1
